Bioassay records deposited in PubChem by National Center for Advancing Translational Sciences (NCATS).
This is a sample that favours compounds with a hit; in the whole collection about 7.3% have one here.
VP16 counter: counter-screen for ROR gamma inhibitors: Gal4-VP16 reporter | Drosophila S2 Gal4-VP16 UAS-luciferase, luminescence, 20 h | Potency, µM (doses to about 53.6 µM), without a hit: at the highest dose activity, negative = inhibition, most hits filed as inhibitors | 3.5% of 310,000 active | AID 2546;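 also: Gal4-VP16 expression switched on by copper sulfate through the metallothionein promoter; nearly all actives have a fitted effect of over 50% in size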
Tau fibril ThT: tau fibrillization inhibition (ThT binding) | recombinant tau K18 P301L, heparin-induced fibrillization, ThT fluorescence | Potency, µM (series often up to 57.4 µM), without a hit: top-dose activity, negative = inhibition, hits mostly inhibitors | 2.1% of 270,000 active; also: nearly all actives have a fitted effect of over 55% in size
Target sequence (P10636 561-689 P618L limits assumed): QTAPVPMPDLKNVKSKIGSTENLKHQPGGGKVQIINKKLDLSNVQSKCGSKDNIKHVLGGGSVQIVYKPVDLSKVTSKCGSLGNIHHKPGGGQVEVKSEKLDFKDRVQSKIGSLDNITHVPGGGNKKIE
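In this qHTS, human K18 P301L tau is incubated with compound and heparin for 6 hr at 37 C, and Thioflavin T fluorescence then reports fibril load.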
RORgamma inh: inhibitors of mouse ROR gamma transcriptional activity; AID 2551; 5.4% of 310,000 active; P51450; Drosophila S2 Gal4-RORgamma UAS-luciferase reporter, 20 h; Potency, µM (top dose mostly 53.6 µM), for inactives: at the top dose activity change, negative = inhibition, actives largely listed as inhibitors; also: nearly all actives have a fitted effect of over 60% in size
Target sequence (P51450 whole entry, looked up, the tested form may be a part): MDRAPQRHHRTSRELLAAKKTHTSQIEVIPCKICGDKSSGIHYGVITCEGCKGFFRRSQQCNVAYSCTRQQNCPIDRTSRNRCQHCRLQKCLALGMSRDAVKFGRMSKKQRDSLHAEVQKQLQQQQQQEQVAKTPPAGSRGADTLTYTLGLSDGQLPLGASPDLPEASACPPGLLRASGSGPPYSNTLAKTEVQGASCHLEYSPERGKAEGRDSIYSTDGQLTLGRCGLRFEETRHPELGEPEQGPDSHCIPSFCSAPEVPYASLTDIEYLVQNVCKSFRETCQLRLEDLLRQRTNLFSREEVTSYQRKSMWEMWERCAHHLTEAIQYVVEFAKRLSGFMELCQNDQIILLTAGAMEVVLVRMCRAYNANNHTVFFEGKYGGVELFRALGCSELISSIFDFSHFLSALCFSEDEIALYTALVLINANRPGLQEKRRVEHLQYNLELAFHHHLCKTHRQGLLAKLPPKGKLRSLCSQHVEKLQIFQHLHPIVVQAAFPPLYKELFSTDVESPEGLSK
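Using a luciferase readout, inhibitors were identified by reduced reporter activity in Drosophila cells coexpressing a copper-inducible Gal4–ROR gamma fusion and UAS-driven Photinus luciferase, incubated 20 hr after 700 uM copper sulfate.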
Tau FP inhib: tau fibrillization inhibition (FP); P10636; K18 P301L tau heparin fibrillization, Alexa594 FP, 6 h; Potency, µM (series often up to 57.7 µM), for inactives: at the highest dose activity, negative = inhibition, hits mostly inhibitors; 0.39% of 280,000 active; also: nearly all actives have a fitted effect of over 55% in size
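Human K18 P301L fragment (15 uM unlabeled plus 0.24 uM Alexa 594-labeled) in 100 mM sodium acetate pH 7 with compound, aggregation induced by 20 uM heparin for 6 hr at 37 C. ThT (30 uM) added for 1 hr, then Alexa 594 FP read.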
Tau fluor cs: counter-screen for tau fibril formation inhibitors | Potency, µM (series often up to 57.7 µM), for inactives: at the highest dose activity change, negative = decrease | tau K18 P301L (four-repeat tau fragment) Alexa594 fluorescence, heparin fibrillization | AID 1463 | 0.93% of 280,000 active; also: nearly all actives have a fitted effect of over 55% in size
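Human K18 P301L tau (15 uM unlabeled plus 0.24 uM Alexa 594-labeled, final) in 100 mM sodium acetate pH 7 was mixed with compound and 20 uM heparin and incubated 6 hr at 37 C.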
An asterisk follows results filed as active; ? = inconclusive; nt = not tested or not shown; ! = a repeat was not active; [ ] = dose if it differs, or a comment. Calls follow the shape of the dose curve; as a rule, active = well fitted curve in the direction sought with a large enough effect; inconclusive = small, poorly fitted or top-dose-only effect, or another doubt; inactive = no such curve, though single readings can be large; an effect the other way counts as inactive or inconclusive. % is scaled to controls: 0 for no effect and ±100 for the full control effect; potency is read from the fitted curve at half-maximal effect.

SMILES | VP16 counter | Tau fibril ThT | RORgamma inh | Tau FP inhib | Tau fluor cs
COc1ccc2c3c(cccc13)OC2=O | -1% | nt | -6% | nt | nt
O=C(Nc1nnc(S(=O)(=O)N2CCCCC2)s1)c1ccc(F)cc1 | nt | 4.5µM* | nt | 17% | ?
O=C(Nc1nc2ccccc2n1Cc1ccc(Cl)cc1)c1ccco1 | 2µM* | -16% | 0.71µM* | -13% | -11%
Cc1ccc(C(=O)NNC(=O)CSc2nnc(C3CC3)n2C)cc1 | 2% | nt | -9% | nt | nt
CCOC(=O)c1cccc(Nc2ncnc3ccccc23)c1 | 15% | ? | ? | -3% | -17%
Cc1cc(C)n(-c2ccc(N3CCOCC3)nn2)n1 | nt | 3% | 30%[0.365 µM] | 5% | 4%
CCn1cc(C(=O)O)c(=O)c2cnc(N3CCN(C(=S)NC(=O)c4ccc(OC)cc4)CC3)nc21 | -7% | nt | -12% | nt | nt
Cc1ccc(-c2cc(C(=O)NN3CCOCC3)c3cc(Br)ccc3n2)o1 | -16% | ? | -42% | -4% | -5%
CCc1c(-c2n[nH]c(=S)n2Cc2ccccc2)csc1C | 7.9µM* | 6% | 2.2µM* | -16% | -1%
Cc1ccc(C(=O)NC(=S)NCCCN2CCOCC2)cc1 | -3% | -4% | 18µM* | 9% | 7%
CCOC(=O)c1c(-c2ccc(C)o2)csc1NC(=O)COC(=O)c1ccc(NC(N)=O)cc1 | 2% | -15% | -1% | ? | ?
CCOc1cc(C(=O)N2CC(=O)Nc3ccc(C)cc3C2c2ccccc2)cc(OCC)c1OCC (configuration not stated) | nt | -12% | nt | 4% | -8%
CC(C)C(=O)NC(c1ccc([N+](=O)[O-])cc1)c1c(O)ccc2ccccc12 (configuration not stated) | 13µM* | 20µM* | ? | ? | ?
CC(C)N1CCc2c(sc(NC(=O)c3ccc(S(=O)(=O)N4CCCCC4C)cc3)c2C(N)=O)C1 (configuration not stated) | 14µM* | nt | ? | nt | nt
CCCSC(=S)c1c(C)[nH]n(-c2ccccc2)c1=O | 0.79µM* | ? | 0.32µM* | -13% | ?
O=C(CN(C(=O)CCC(=O)Nc1nccs1)c1ccc(F)cc1)NCc1ccccc1 | 5% | nt | -1% | nt | nt
COc1ccc(N/N=C(/C)c2cnnc(-c3ccccc3)n2)cc1 | -3% | 2.8µM* | 4% | 11% | ?
CCN(CC)CCCN1C=C2C(=O)C(C)(OC(=O)CCc3ccccc3)C(=O)C=C2C=C1c1ccc(C#N)cc1 (configuration not stated) | -3% | 13µM*! | 0% | ? | ?
COc1ccc(OC)c(NC(=O)c2ccc3c(=O)n(CCc4ccccc4)c(=S)[nH]c3c2)c1 | 0.89µM* | -9% | 0.79µM* | 4% | -17%
Cn1c(CCc2nc3ccccc3[nH]2)nnc1SCC#N | ? | -6% | 14µM* | -9%[2.34 µM] | -18%
CC(C)(C)C(=O)Nc1ccc(C(=O)NCc2cccnc2)cc1 | 25% | -1% | 29% | -7% | -4%
C[C@@H](NC(=O)c1nc[nH]c1C(=O)NCC(=O)OC(C)(C)C)c1ccccc1 | ? | nt | 10µM* | nt | nt
CCC(C(=O)NCc1ccccn1)n1c2ccccc2c2nc(=O)cc(C)n21 (configuration not stated) | 3% | nt | -5% | nt | nt
NC(=S)NNC(=O)c1cccc(Br)c1 | -28% | -8% | 6.3µM* | -3% | 2%
O=C1N=C(c2ccccc2)C(c2ccccc2)N1 (configuration not stated) | 0% | -6% | -17% | ? | -14%
SMILES | VP16 counter | Tau fibril ThT | RORgamma inh | Tau FP inhib | Tau fluor cs
O=C(Nc1ccc(Cl)cc1Cl)c1cc(S(=O)(=O)N2CCC3(CC2)OCCO3)ccc1F | nt | -4% | nt | -8% | -19%
COc1cccc(NC(=S)N(CCc2c(C)[nH]c3ccccc23)Cc2cccs2)c1 | ? | -15% | ? | 12% | 8.9µM*[quencher]
Cn1c(=O)c(=O)n(C)c2cc([N+](=O)[O-])c([N+](=O)[O-])cc21 | ? | ? | 7.9µM* | 3% | -4%
COCCn1cnc2cc(C)c(C)cc21 | 13% | -8% | ? | -2% | -3%
COc1cc(SC)ccc1C(=O)Nc1ccc(OCC(=O)N2CCOCC2)cc1 | 11µM* | nt | 10µM* | nt | nt
COc1ccc(-c2cc(C)no2)cc1S(=O)(=O)N1CCc2ccccc21 | nt | ? | nt | 15% | 28µM*[fluorescent]
CCOc1ccc(NC(=O)CN2CCN(Cc3ccccc3)S2(=O)=O)cc1 | nt | -2% | nt | 5% | -7%
CCOc1ccccc1CNc1ncnc2c1nc1n2CCCC1 | nt | -2% | nt | -2% | -6%
CCOC(=O)CNC(=O)Nc1nnc(-c2ccc(OCC)cc2)o1 | 5.6µM* | ? | 3.2µM* | -8% | -2%
CCC(=O)N/C(N)=N/c1nc(C)c2cc(C)c(C)cc2n1 | 3% | ? | 1µM* | 5% | 4%
COc1cc(NC(=O)c2ccco2)c(OC)cc1NC(=O)Nc1cccc(Cl)c1 | -9% | ? | 19% | 9% | 13µM*[quencher]
S=c1[nH]nc(-c2cccnc2)n1/N=C/c1ccccc1 | -9% | -5% | ? | -1% | -5%
C/C(=N/NC(=O)c1ccc(O)cc1)c1cccc([N+](=O)[O-])c1 | 13µM* | ? | 3.2µM* | -3% | -12%
FC(F)(F)c1ccccc1NC(=S)Nc1cccc2cnccc12 | -1% | 22µM* | 6% | ? | -22%
NS(=O)(=O)c1ccc(CCNC(=O)c2cc(-c3ccc(Br)cc3)nc3ccccc23)cc1 | ? | -9% | 3.5µM* | -12% | -25%
COc1ccc2c(c1)CC/C(=C/c1cc(OC)c(OC)c(OC)c1)C2=O | ? | ? | 21% | -11% | -14%
COc1ccc(C(=O)NC(=S)Nc2ccccc2N2CCOCC2)cc1[N+](=O)[O-] | 10µM* | -14% | 6.3µM* | -9% | ?
COc1ccc(C2NC(=S)NC(C)=C2C(=O)N2CCOCC2)cc1 (configuration not stated) | -1% | 0% | -16% | 1% | 2%
CCCCNC(=S)N/N=C1\C(=O)c2cccc3cccc1c23 | ? | -14% | ? | 0% | -24%
Cc1nc(SCC(=O)Nc2ccccc2Cl)oc1C | 0% | nt | -12% | nt | nt
CCOc1ccc2nc(NC(=S)NCc3ccccc3)sc2c1 | 2.8µM* | -19% | 2.2µM* | -3% | ?
COc1ccccc1CNC(=S)Nc1ccc(S(N)(=O)=O)cc1 | -2% | nt | 2% | nt | nt
CCCn1c(NC(=O)c2ccc(Cl)c(S(=O)(=O)N3CCCC3)c2)nc2ccccc21 | 3.5µM* | -8% | 1.6µM* | -6% | -28%
O=C(O)c1cc(-c2cccc3ccccc23)nc2ccccc12 | 2% | nt | 18% | nt | nt
O=C1Nc2ccc(Br)cc2C1=C1CCCCC1 | -8% | nt | -16% | nt | nt
CCc1ccc(NC(=O)Cn2cnc([N+](=O)[O-])c2)cc1 | 2% | nt | -4% | nt | nt
